Test [1] in a line: qHTS for differential inhibitors of proliferation of Plasmodium falciparum line Dd2 (AID 1882). Note: series mostly up to about 29 µM; nearly all actives have a fitted effect of over 65% in size. To be noted: Potency: Plasmodium falciparum Dd2 proliferation inhibition. The method in brief:
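Dd2-infected erythrocytes (0.3% parasitemia, 2.5% hematocrit final) incubated with compound 72 h at 37 C, 5% CO2; lysed with saponin/Triton buffer containing SYBR Green I, incubated overnight in the dark, then read by fluorescence (485/535 nm). Normalized to 0.29 uM artemisinin and DMSO.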
Background: Quantitative high-throughput screening tests each substance at several concentrations.

A short description of test [2]: qHTS for differential inhibitors of proliferation of Plasmodium falciparum line W2 (AID 1883).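 Note: parasites grown with compound for 72 h before lysis and staining.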 Note: potency is the fitted concentration of half-maximal effect. As to conditions: Potency: Plasmodium falciparum W2 proliferation inhibition.
Test [3] has as its target Ferritin light chain (Equus caballus) (UniProt P02791). Nature of the test: qHTS Validation Assay for Identification of Novel General Anesthetics (AID 2323). Note: series mostly up to about 77 µM. An outline of the steps: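 Horse-spleen apoferritin (10 uM) in PBS with 50% saturated 1-aminoanthracene; compounds pin-transferred, 10 min at room temperature. Fluorescence read at 380/535 nm, normalized to free 1-AMA and 1-AMA/apoferritin values; four-parameter Hill fit.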

The target in test [4] is ATP-dependent DNA helicase Q1 (Homo sapiens) (UniProt P46063). Description: qHTS Validation Assay for Inhibitors of RecQ-Like Dna Helicase 1 (RECQ1) (AID 2353). An outline of the steps:
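50 nM RECQ1T1 preincubated 15 min with compound in Tris pH 8.0 buffer with MgCl2, DTT, Tween-20 and 2.5 ug/ml poly(dI-dC); started with 200 nM TAMRA/BHQ-2 forked duplex and 2 mM ATP. Unwinding read as fluorescence (525/598 nm), two reads 2 h apart.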

Test [5] in a line: Cytometric Cell-Based qHTS for Inhibitors of the mTORC1 Signaling Pathway in MEF (Tsc2-/-, p53-/-) Cells (AID 2660).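 Note: percent of cells above a phospho-rpS6 to PI ratio cutoff in each well; series mostly up to about 38 µM.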 An outline of the steps:
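Immunofluorescence qHTS of rpS6 Ser235/236 phosphorylation: MEFs (Tsc2-/-, p53-/-) treated 24 h, 37 C, in DMEM + 10% FBS. Alexa-488 signal normalized to PI count, referenced to rapamycin (7.5 nM) and DMSO; PI cell number recorded for viability.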

Test [6] in a line: High Content Imaging Cell-Based qHTS for Inhibitors of the mTORC1 Signaling Pathway in MEF (Tsc2-/-, p53-/-) Cells (AID 2666). An outline of the steps: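 Phospho-rpS6 (Ser235/236) immunofluorescence, normalized and scored as % positive cells using rapamycin and DMSO controls, was read in empty-vector Tsc2-/-, p53-/- MEFs after 24 h compound exposure at 37 C; propidium iodide counted cells.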

Test [7] can be described thus: High Content Imaging Cell-Based qHTS for Inhibitors of the mTORC1 Signaling Pathway in MEF Cells (AID 2667).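 Note: Tsc2-/- p53-/- MEFs stably re-expressing wild-type Tsc2 exposed 24 h; series mostly up to about 38 µM.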 An outline of the steps: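 WT MEFs (Tsc2-/-, p53-/- re-expressing Tsc2), in DMEM + 10% FBS, were treated with compound for 24 h at 37 C. Cells were then fixed and stained for phospho-rpS6 Ser235/236 with propidium iodide as cell count. Values are % positive cells, with thresholds set against rapamycin-treated cells.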

The nature of test [8]: Validation screen for small molecules that induce DNA re-replication in MCF 10A normal breast cells (AID 463097). Note: nearly all actives have a fitted effect of over 60% in size. An outline of the steps: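 MCF 10A cells exposed to compound 48 hr at 37 C, 5% CO2, then Hoechst-stained 40 min. Laser-scanning imaging of nuclear DNA content (405 nm ex, 500-530 nm em); re-replication scored as rise in nuclei with elevated fluorescence intensity.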

Test [9] addresses Ubiquitin carboxyl-terminal hydrolase 2 (Homo sapiens) (UniProt O75604). Description: qHTS Validation Assay for Inhibitors of Ubiquitin-specific Protease USP2a Using CHOP2 as the Reporter (AID 463106). The method in brief: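 USP2 core (10 nM final) was preincubated with compound 30 min at RT in pH 8.0 Tris/CaCl2/beta-ME/CHAPS buffer. Ub-CHOP2 and reporter substrate (25 nM final each) were then added, with fluorescence (Ex 485/Em 531) read after 60 min. Data were normalized to NEM full inhibition and fitted to concentration-response curves.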

Test [10] has as its target DNA polymerase III PolC-type (Bacillus subtilis (strain 168)) (UniProt P13267). Nature of the test: qHTS Validation Assay for the Inhibitors of DNA Replication in Gram-Positive Bacteria (AID 485295).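 Note: PicoGreen fluorescence of double-stranded DNA made on primed circular M13 template; series mostly up to about 57 µM.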 The method in brief:
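Reconstituted B. subtilis Pol III holoenzyme (PolC, beta clamp, SSB, primase) preincubated with compound, then M13Gori single-stranded circular template with dNTPs/NTPs added; room temperature reaction. Stopped with EDTA/PicoGreen; dsDNA fluorescence read, EDTA as full-inhibition control.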

Test [11] concerns the target Tumor susceptibility gene 101 protein (Homo sapiens) (UniProt Q99816). Nature of the test: qHTS Validation Assay for Iinhibitors of HIV-1 Budding by Blocking the Interaction of PTAP/TSG101 (AID 485342; calls by dose curve). The method in brief:
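Tsg101 binding domain (10 uM) with FITC-labeled PTAP peptide (50 nM) in HEPES pH 7.5 buffer, 20 min at r.t. with compounds. Binding measured by fluorescence polarization.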

A short description of test [12]: qHTS Validation Assay to Find Inhibitors of Chronic Active B-Cell Receptor Signaling (AID 485345; active = well fitted curve in the direction sought with a large enough effect in the main read-out, with a control signal flat, not every such curve was filed as active). An outline of the steps:
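TMD8 ABC-DLBCL cells stably carrying doxycycline-inducible IkappaBalpha–green luciferase fusion plus unfused red luciferase; compounds 46 uM to 3 nM, 4 h at 37C with doxycycline. Corrected green/red luminescence ratio normalized to 10 uM MG-132 and basal cell wells; curves fitted.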

The target of test [13] is Beta-2 adrenergic receptor (Homo sapiens) (UniProt P07550). Description: qHTS validation assay of beta-arrestin-biased ligands of beta2-adrenergic receptor (AID 485366). The method in brief:
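Arrestin-recruitment (Tango) reporter: ligand-bound beta2-AR recruits beta-arrestin, releasing tTA, which upregulates luciferase. Titrations of up to 46 microM incubated 18 hr at 37 degrees C before luminescent readout.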

Test [14] in a line: Cytometry Cell-Based qHTS for Inhibitors of the mTORC1 Signaling Pathway in MEF cells (AID 2668).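 Note: Tsc2-/- p53-/- mouse embryonic fibroblasts stably re-expressing wild-type Tsc2; percent cells positive for phospho-rpS6 Ser235/236 relative to propidium iodide stain; series mostly up to about 38 µM.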 An outline of the steps:
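MEFs (Tsc2-/-, p53-/- stably expressing WT Tsc2) treated 24 h at 37 degree Celsius, fixed, stained with Alexa-488 anti-phospho-rpS6 Ser235/236 and propidium iodide; Acumen laser scanning. Reported as % positive cells, phospho-S6 normalized to PI.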

Test [15] can be described thus: qHTS for differential inhibitors of proliferation of Plasmodium falciparum line HB3 (AID 1886).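 Note: parasites grown with compound for 72 h before SYBR Green readout.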 To be noted: Potency: Plasmodium falciparum HB3 proliferation inhibition.
Test [16] can be described thus: qHTS Assay for Modulators of Human Peripheral Myelin Protein 22 (PMP22) Expression/Activity (AID 1967; active = well fitted curve in the direction sought with a large enough effect in the signal ratio; the % refers to the signal ratio). The method in brief: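 Mouse MSC80 Schwann cells carrying Pmp22 promoter–green click beetle luciferase plus EF-alpha–red luciferase control, dosed 24 h at 37 °C. Dual-filter luminescence, overlap-corrected; %Activity from green/red ratio normalised to untreated cells, concentration-response curves fitted.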

Test [17] addresses RecQ-like DNA helicase BLM (Homo sapiens) (UniProt P54132). Nature of the test: qHTS Validation Assay for Inhibitors of Bloom's syndrome helicase (BLM) (AID 2364). Note: potency is the fitted concentration of half-maximal effect. The method in brief: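 50 nM BLM preincubated 15 min at room temperature with compound in pH 8.0 Tris buffer containing 2.5 ug/ml poly(dI-dC); started with 200 nM TAMRA/BHQ-2 forked duplex and 2 mM ATP (final). Unwinding read as TAMRA fluorescence increase, two reads 2 h apart.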

Each structure is given as a SMILES string. Records with an inconclusive call do not appear. Calls of active or inactive are those of the source. Unless noted, calls come from the whole dose curve; as a rule, active = well fitted curve in the direction sought with a large enough effect; inconclusive = small, poorly fitted or top-dose-only effect, or another doubt; inactive = no such curve, though single readings can be large; an effect the other way counts as inactive or inconclusive.

Sequence of ATP-dependent DNA helicase Q1 (Homo sapiens) (P46063 whole entry, looked up): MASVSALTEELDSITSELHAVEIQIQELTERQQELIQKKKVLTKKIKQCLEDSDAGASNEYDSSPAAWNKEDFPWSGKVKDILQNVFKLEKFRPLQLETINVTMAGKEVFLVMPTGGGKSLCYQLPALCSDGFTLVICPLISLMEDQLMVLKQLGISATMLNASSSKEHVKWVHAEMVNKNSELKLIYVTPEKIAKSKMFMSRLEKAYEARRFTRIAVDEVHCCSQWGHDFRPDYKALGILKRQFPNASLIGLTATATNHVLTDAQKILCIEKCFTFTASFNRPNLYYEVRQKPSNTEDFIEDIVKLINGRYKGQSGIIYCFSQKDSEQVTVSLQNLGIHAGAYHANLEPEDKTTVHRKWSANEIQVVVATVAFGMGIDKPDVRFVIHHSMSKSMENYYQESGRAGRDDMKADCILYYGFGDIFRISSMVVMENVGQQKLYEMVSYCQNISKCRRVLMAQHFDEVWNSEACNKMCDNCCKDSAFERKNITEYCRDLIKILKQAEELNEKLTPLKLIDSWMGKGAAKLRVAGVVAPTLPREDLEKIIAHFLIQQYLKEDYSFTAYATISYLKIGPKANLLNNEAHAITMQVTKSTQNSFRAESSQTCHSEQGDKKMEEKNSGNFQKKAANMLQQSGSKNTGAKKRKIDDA
Sequence of Ferritin light chain (Equus caballus) (P02791 2-175 limits assumed): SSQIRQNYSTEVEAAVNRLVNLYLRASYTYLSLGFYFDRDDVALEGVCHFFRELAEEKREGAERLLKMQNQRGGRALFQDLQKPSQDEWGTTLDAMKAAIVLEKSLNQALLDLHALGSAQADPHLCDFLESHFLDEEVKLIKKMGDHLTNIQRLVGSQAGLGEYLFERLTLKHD
Sequence of Ubiquitin carboxyl-terminal hydrolase 2 (Homo sapiens) (O75604 whole entry, looked up): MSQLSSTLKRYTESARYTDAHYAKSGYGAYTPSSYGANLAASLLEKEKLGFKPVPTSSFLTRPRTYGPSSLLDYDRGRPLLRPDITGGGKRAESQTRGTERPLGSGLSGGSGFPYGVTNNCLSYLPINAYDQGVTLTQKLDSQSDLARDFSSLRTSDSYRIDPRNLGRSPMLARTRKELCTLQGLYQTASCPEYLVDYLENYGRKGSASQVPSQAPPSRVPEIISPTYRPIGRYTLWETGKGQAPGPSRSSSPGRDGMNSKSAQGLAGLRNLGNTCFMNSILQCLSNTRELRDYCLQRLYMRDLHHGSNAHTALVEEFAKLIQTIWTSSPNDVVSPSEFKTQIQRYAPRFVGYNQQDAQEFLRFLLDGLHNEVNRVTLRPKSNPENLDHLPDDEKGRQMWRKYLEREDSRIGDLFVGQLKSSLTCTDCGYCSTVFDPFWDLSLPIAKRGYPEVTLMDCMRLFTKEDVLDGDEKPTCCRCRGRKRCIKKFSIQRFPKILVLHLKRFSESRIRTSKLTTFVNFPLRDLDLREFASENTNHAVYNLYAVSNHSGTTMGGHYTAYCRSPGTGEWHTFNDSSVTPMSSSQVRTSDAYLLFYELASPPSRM
Sequence of Tumor susceptibility gene 101 protein (Homo sapiens) (Q99816 whole entry, looked up, the tested form may be a part): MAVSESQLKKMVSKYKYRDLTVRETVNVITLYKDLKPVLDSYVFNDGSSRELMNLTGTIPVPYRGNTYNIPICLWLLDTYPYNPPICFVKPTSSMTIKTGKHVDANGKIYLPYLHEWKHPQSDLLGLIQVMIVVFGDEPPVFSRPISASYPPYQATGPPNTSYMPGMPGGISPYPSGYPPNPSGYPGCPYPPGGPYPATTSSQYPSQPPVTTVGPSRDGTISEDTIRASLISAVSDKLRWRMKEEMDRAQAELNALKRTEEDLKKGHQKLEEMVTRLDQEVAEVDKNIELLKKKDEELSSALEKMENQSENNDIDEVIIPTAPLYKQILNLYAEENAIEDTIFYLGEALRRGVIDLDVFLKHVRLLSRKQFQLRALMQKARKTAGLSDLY
Sequence of Beta-2 adrenergic receptor (Homo sapiens) (P07550 whole entry, looked up): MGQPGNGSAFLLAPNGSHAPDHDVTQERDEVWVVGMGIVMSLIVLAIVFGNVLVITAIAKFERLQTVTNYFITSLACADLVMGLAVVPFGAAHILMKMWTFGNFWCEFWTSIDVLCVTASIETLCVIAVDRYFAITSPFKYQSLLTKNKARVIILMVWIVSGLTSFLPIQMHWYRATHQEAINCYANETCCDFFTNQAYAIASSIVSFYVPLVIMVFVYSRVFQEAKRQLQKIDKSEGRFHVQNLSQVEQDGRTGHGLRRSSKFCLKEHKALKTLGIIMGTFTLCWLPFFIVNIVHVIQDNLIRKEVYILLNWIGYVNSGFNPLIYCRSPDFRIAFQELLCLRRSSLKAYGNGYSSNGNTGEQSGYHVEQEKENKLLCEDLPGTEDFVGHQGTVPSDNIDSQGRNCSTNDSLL
Sequence of RecQ-like DNA helicase BLM (Homo sapiens) (P54132 whole entry, looked up): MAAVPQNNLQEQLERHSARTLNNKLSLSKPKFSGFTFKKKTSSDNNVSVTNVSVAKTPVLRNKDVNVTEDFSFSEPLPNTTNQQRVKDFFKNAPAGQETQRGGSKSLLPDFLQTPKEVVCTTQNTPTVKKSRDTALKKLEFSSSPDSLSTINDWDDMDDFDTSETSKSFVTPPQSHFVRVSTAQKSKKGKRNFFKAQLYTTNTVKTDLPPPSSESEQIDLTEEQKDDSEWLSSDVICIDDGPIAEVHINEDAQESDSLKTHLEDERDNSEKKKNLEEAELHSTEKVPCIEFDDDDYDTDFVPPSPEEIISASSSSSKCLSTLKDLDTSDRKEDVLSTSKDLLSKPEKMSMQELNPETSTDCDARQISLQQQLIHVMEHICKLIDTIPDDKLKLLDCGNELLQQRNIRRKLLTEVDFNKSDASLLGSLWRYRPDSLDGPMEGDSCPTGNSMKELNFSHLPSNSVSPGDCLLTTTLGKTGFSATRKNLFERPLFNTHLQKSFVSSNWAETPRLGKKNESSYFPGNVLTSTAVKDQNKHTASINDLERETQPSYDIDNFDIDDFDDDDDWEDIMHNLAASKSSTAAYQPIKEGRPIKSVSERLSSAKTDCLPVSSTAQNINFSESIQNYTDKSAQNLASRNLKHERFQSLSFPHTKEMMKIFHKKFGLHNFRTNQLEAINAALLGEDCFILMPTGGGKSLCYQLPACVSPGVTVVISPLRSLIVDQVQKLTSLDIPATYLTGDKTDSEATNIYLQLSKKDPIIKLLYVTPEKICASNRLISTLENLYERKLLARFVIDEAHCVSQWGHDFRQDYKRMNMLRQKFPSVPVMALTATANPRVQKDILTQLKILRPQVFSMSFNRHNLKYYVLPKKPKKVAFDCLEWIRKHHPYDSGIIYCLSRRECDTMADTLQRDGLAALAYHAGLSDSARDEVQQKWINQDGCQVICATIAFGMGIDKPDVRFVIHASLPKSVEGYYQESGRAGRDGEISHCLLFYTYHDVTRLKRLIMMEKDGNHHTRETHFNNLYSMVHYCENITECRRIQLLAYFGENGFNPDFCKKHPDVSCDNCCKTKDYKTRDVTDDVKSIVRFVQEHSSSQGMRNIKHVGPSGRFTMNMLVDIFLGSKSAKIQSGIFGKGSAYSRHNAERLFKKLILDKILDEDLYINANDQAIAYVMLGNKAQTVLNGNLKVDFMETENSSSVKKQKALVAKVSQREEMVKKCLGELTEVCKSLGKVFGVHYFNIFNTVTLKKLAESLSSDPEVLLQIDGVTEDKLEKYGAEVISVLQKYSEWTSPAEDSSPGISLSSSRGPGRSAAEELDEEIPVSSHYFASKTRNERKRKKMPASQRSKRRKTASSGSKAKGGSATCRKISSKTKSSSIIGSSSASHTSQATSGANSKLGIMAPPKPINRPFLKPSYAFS

For the compound `N#CC(C#N)=C(N)/C(C#N)=C/c1ccc(O)cc1`, the Potency entry in test [1], in test [2], in test [3], in test [4], in test [6] and in test [7] was “inactive” throughout. For the same compound, the Potency entry in [8], in test [9] and in test [10] was “inactive” each time. For the same compound, the compound was classed as inactive in test [5], in test [11], in [12] and in test [13].
Turning to `NC1(C(=O)O)CC1`, the Potency result in test [1], in test [3], in [6], in test [7], in test [14] and in test [8] was “inactive” each time. Moreover, the Potency entry in test [9] and in test [10] was “inactive” throughout. Also, the Potency in test [2] is 12.6 µM (active). In addition, the call in test [5], in test [11], in [12] and in [13] was inactive.
`CCSC(=N)N`: the Potency result in [1], in test [15], in test [4], in test [6], in [14] and in [8] was “inactive” in each case. For the same compound, the Potency entry in [9] and in test [10] was “inactive” throughout. In addition, the compound was called inactive in test [16], in [5], in test [11], in test [12] and in [13].
On to `O=c1[nH]c2cc(Cl)ccc2c(O)c1-c1ccc(Oc2ccccc2)cc1`, for which the Potency entry in [1], in test [15], in [3], in test [4], in test [6] and in [7] was “inactive” throughout. Further, the Potency entry in test [8], in test [9] and in test [10] was “inactive” throughout. Further, the compound was called inactive in [16], in test [5], in test [11] and in [13].
As for `[N-]=[N+]=Nc1ccc(C(=O)CSC[C@H](NC(=O)CC[C@H](N)C(=O)O)C(=O)NCC(=O)O)cc1`, the Potency result in test [1], in test [15], in test [6], in [7] and in [14] was “inactive” in each case. Also, the Potency in test [17] is 28.2 µM (active). The compound was classed as inactive in [11], in [12] and in test [13].
As to `O=C1OC(=O)C2C3CCC(O3)C12` (configuration not stated), the Potency entry in test [1], in test [3], in [4], in test [17], in [7] and in test [14] was “inactive” throughout. Besides, the Potency entry in [9] and in [10] was “inactive” each time. Further, the compound was called inactive in [5], in [11] and in [13].
As to `O=c1oc(Cl)c(Cl)c2ccccc12`, the Potency entry in [1], in test [15], in [4], in test [9] and in [10] was “inactive” each time. Further, the compound was classed as inactive in [11] and in [13].
As to `COc1ccc(-c2ccc(N)[n+](CCCC(=O)O)n2)cc1`, the Potency entry in test [2], in [15], in test [3], in test [4], in [17] and in test [6] was “inactive” in each case. Also, the Potency entry in test [7], in test [14], in test [8], in [9] and in test [10] was “inactive” in each case. Moreover, the compound was called inactive in test [16], in test [5], in [11], in test [12] and in test [13].
With `COc1cc(CNC(=O)CCCCCCC(C)C)ccc1O`, the Potency entry in test [1], in test [15], in test [4], in test [6], in test [14] and in test [8] was “inactive” in each case. Moreover, the Potency entry in test [9] and in test [10] was “inactive” throughout. The compound was classed as inactive in test [5], in [11] and in [13].
As for `O=C(c1ccc2c(c1)OCCO2)N1CCCCC1`, the Potency entry in test [1], in [6], in [14], in test [8], in test [9] and in test [10] was “inactive” throughout. In addition, the compound was called inactive in [16], in [5], in test [11], in [12] and in test [13].

These data come from PubChem BioAssay (NCATS).
